# From PubChem BioAssay
# Values joined by “and” are separate entries in the source; they are usually repeats but may differ in a detail not shown here. Identical values can stand only once. Some structures have more than one record in an assay (separate samples or runs), and their calls can disagree. Active and inactive are the calls of the source. Rule as the data show it, unless noted: active = inhibition above about 80%; inactive = the rest.
# How the values were obtained:
# [1] = biological target: Mitogen-activated protein kinase 7 (Homo sapiens) (UniProt Q13164); experiment: ERK5 transactivation activators in reporter cells, primary screen, cell-based, HTS (AID 1508626;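 active = luciferase signal above three times the same-plate solvent-only control wells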;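 also: luciferase driven by Gal4-ERK5 fusion binding five Gal4 sites before minimal TATA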); conditions: HeLa Gal4-ERK5 transactivation, 18 h, at 5 µM, stronger effect = higher value
# Chain of Mitogen-activated protein kinase 7 (Homo sapiens) (Q13164 whole entry, looked up, the tested form may be a part): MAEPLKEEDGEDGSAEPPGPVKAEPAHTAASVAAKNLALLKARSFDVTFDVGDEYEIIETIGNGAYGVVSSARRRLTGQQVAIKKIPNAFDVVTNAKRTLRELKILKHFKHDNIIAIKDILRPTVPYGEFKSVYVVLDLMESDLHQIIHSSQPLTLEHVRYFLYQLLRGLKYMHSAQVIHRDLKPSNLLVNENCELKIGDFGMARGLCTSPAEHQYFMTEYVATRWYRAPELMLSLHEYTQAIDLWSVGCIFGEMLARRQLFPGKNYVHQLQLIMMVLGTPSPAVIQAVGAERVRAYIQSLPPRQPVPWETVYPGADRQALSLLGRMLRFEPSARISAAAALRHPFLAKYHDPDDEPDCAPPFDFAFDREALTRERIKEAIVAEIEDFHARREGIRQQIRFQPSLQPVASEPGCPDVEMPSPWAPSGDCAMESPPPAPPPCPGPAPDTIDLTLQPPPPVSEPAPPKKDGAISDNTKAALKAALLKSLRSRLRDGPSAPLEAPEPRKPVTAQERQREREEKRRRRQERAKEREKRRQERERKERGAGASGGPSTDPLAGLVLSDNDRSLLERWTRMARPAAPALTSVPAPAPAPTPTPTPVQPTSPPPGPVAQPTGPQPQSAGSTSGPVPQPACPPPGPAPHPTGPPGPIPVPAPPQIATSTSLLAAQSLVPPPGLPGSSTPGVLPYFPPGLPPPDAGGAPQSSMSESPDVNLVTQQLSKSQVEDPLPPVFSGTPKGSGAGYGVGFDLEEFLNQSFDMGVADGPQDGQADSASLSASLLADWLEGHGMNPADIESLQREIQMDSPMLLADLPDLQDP
# [2] = LFS_MB_1R medulloblastoma cell growth inhibition, synergistic combos for chromothripsis tumors, cisplatin or BGB combos (AID 1671452); conditions: LFS_MB_1R medulloblastoma cells, stronger effect = higher value;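 also: cells exposed for 96 hours before readout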
# [3] = CRL2098 osteosarcoma cell growth inhibition, synergistic combos for chromothripsis tumors, BGB or cisplatin IC20 combos (AID 1671454); conditions: CRL2098 osteosarcoma cells, drug combinations, stronger effect = higher value;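 also: cells exposed for 96 h before readout; 0% = vehicle DMSO and 100% = killing by high DMSO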
# [4] = HD-MB03 medulloblastoma cell growth inhibition, synergistic combos for chromothripsis tumors, BGB or cisplatin IC20 combos (AID 1671455; in the data active = inhibition above about 83%;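 also: 0% = vehicle DMSO and 100% = high DMSO as cytotoxic control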); conditions: HD-MB03 medulloblastoma cells, stronger effect = higher value
# [5] = UWB1.289 ovarian carcinoma cell growth inhibition, synergistic combos for chromothripsis tumors, BGB or cisplatin combos (AID 1671456); conditions: UWB1.289 ovarian carcinoma cells, stronger effect = higher value;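 also: cells exposed to compound for four days; 0% = vehicle DMSO and 100% = killing by high DMSO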
# [6] = LFS_MB_2R medulloblastoma cell growth inhibition, synergistic combos for chromothripsis tumors, cisplatin combos (AID 1671457); conditions: LFS_MB_2R medulloblastoma cells, stronger effect = higher value;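 also: cells exposed to compound for four days before readout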
# [7] = UWB1.289_BRCA1 ovarian cancer growth, cell-based, BGB or cisplatin combinations (AID 1671459); conditions: UWB1.289 BRCA1 ovarian carcinoma, drug combinations, stronger effect = higher value
# [8] = human astrocyte viability loss, single and combined drugs, cytotoxicity control for chromothriptic childhood tumor combination screen, cell-based, BGB or cisplatin IC20 combos (AID 1671460); conditions: Human astrocytes, drug combinations, stronger effect = higher value;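 also: cells exposed to compounds for 96 hours before viability readout; 0% = vehicle and 100% = killing control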
# [9] = growth inhibition of CRL1545 osteosarcoma cells, cell-based, cisplatin and BGB IC20 combos (AID 1671464); conditions: stronger effect = higher value;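 also: cells exposed to compound for 96 hours before readout; 0% = vehicle DMSO and 100% = high DMSO killing control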
# [10] = liver-stage malaria parasite growth inhibition, primary screen, cell-based, HepG2, luciferase luminescence, HepG2 viability (AID 624349; in the data active = parasite load remaining mostly below about 12%, no sharp cut-off; inactive = mostly above about 10%;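 also: 100% = mean of DMSO negative control wells on the same plate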); conditions: P. berghei liver stage in HepG2, luciferase luminescence, concentration not given here; parasite load remaining: stronger effect = lower value; viability: measured here: HepG2 viability without parasites
# [11] = biological target: NAD(+) hydrolase SARM1 (Homo sapiens) (UniProt Q6SZW1); experiment: SARM1 TIR NADase inhibitors, cell lysate, NAD-Glo luminescence (AID 1508614;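 active = compound whose remaining NAD level is above about 45 nM, limit read from the data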;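 also: higher remaining NAD means stronger inhibition of SARM1 NADase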); conditions: SAM-TIR HEK293T lysate NADase, at 1 µM, stronger effect = higher value
# Chain of NAD(+) hydrolase SARM1 (Homo sapiens) (Q6SZW1 whole entry, looked up): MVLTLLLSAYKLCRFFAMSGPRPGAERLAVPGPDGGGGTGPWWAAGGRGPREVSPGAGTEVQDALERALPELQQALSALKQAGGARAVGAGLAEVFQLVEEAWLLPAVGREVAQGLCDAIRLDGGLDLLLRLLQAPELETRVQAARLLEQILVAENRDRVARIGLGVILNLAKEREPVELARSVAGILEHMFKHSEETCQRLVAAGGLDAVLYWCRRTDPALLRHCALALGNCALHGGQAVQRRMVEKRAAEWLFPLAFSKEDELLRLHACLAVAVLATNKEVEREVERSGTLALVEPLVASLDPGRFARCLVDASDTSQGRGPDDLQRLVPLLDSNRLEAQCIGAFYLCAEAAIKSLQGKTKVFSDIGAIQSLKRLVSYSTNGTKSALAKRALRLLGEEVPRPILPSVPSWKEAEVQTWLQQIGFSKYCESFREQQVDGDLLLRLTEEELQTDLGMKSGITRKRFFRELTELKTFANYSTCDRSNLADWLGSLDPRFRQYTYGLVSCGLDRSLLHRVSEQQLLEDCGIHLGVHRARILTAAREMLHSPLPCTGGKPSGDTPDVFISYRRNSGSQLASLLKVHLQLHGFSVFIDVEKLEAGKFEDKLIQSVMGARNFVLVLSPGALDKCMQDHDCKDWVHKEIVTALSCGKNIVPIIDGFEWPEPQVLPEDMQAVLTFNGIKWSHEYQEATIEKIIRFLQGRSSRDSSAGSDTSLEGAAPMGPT
# [12] = viability rescue of complex I mutant cybrids, primary screen, cell-based, galactose medium, ATP luminescence (AID 1645843;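 active = z-score of at least 1.8 in each of two replicates, scored against plate mean and spread of sample wells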;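 also: positive z means more ATP and so rescue of galactose-driven cybrid death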); conditions: complex I mutant cybrid cells, 72 h, stronger effect = higher value
# [13] = hESC survival regulators, cell-based (AID 493140; call rule not given here;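 also: cells exposed to compounds for four days before counting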); conditions: human embryonic stem cell survival screen; stronger effect = higher value
# [14] = measured here: combination with BGB IC40, at 0.05 µM
# [15] = measured here: combination with cisplatin, at 0.5 µM
# [16] = measured here: combination with cisplatin, at 5 µM
# [17] = measured here: combination with BGB at IC20, at 0.5 µM
# [18] = measured here: combination with cisplatin at IC20, at 0.5 µM
# [19] = measured here: combo with BGB at IC20, at 0.5 µM
# [20] = measured here: combo with cisplatin at IC20, at 0.5 µM
# [21] = measured here: inhibition with BGB combination, at 0.05 µM
# [22] = measured here: inhibition with cisplatin combination, at 0.05 µM
# [23] = BGB combination, concentration series, at 5 µM
# [24] = cisplatin combination, concentration series, at 5 µM
# [25] = measured here: combo with BGB IC20, at 0.5 µM
# [26] = measured here: combo with cisplatin IC20, at 0.5 µM
# [27] = measured here: with BGB IC20 combination, at 0.5 µM
# [28] = measured here: with cisplatin IC20 combination, at 0.5 µM
smiles,measurement,setting,value
CC[C@H](/C=C/[C@@H](C)[C@H]1CC[C@H]2[C@@H]3CC=C4C[C@@H](O)CC[C@]4(C)[C@H]3CC[C@]12C)C(C)C,luciferase signal,[1],52 AU (inactive)
CN(C)Cc1c(C(=O)NCCOc2ccc(C(=O)NO)cc2)oc2ccccc12,inhibition,[2]; at 0.5 µM,45.6% (inactive)
same,inhibition,[2]; [14],-17%
same,inhibition,[2]; [15],62.1%
same,inhibition,[2]; [16],98.2%
same,inhibition,[3]; at 0.5 µM,25.5% (inactive)
same,inhibition,[3]; [17],32.6%
same,inhibition,[3]; [18],21.9%
same,inhibition,[4]; at 0.5 µM,99.3% (active)
same,inhibition,[4]; [19],99.1%
same,inhibition,[4]; [20],99.5%
same,inhibition,[5]; at 0.5 µM,49.7% (inactive)
same,inhibition,[5]; [21],11.1%
same,inhibition,[5]; [22],27.1%
same,inhibition,[6]; at 0.5 µM,51.5% (inactive)
same,inhibition,[6]; [15],71.4%
same,inhibition,[6]; [16],106%
same,inhibition,[7]; [23],111%
same,inhibition,[7]; at 0.5 µM,59.3% (inactive)
same,inhibition,[7]; [24],125%
same,inhibition,[8]; at 0.5 µM,49.9% (inactive)
same,inhibition,[8]; [25],45%
same,inhibition,[8]; [26],44%
same,inhibition,[9]; at 0.5 µM,80.7% (active)
same,inhibition,[9]; [27],78.9%
same,inhibition,[9]; [28],81.1%
same,inhibition,"[9]; single agent, at 0.05 µM",38.5%
same,inhibition,"[9]; single agent, at 5 µM",96.4%
Cc1ccc([N+](=O)[O-])cc1S(=O)(=O)N(C)/N=C/c1cnc2ccc(Br)cn12,parasite load remaining,[10],40.5% (inactive)
same,viability,[10],60.2%
same,inhibition,[2]; at 0.5 µM,82.3% (active)
same,inhibition,[2]; [14],-47.5%
same,inhibition,[2]; [15],77.8%
same,inhibition,[2]; [16],97.4%
same,inhibition,[3]; at 0.5 µM,89.7% (active)
same,inhibition,[3]; [17],91.5%
same,inhibition,[3]; [18],95.8%
same,inhibition,[4]; at 0.5 µM,84.2% (active)
same,inhibition,[4]; [19],85%
same,inhibition,[4]; [20],81.5%
same,inhibition,[5]; at 0.5 µM,63.4% (inactive)
same,inhibition,[5]; [21],-17.5%
same,inhibition,[5]; [22],-14.7%
same,inhibition,[6]; at 0.5 µM,63.9% (inactive)
same,inhibition,[6]; [15],63.1%
same,inhibition,[6]; [16],90.7%
same,inhibition,[7]; [23],89.2%
same,inhibition,[7]; at 0.5 µM,73.9% (inactive)
same,inhibition,[7]; [24],92.4%
same,inhibition,[8]; at 0.5 µM,83.2% (active)
same,inhibition,[8]; [25],77.8%
same,inhibition,[8]; [26],81.3%
same,inhibition,[9]; at 0.5 µM,96.9% (active)
same,inhibition,[9]; [27],98.1%
same,inhibition,[9]; [28],96.2%
same,inhibition,"[9]; single agent, at 0.05 µM",-27.4%
same,inhibition,"[9]; single agent, at 5 µM",99.9%
CC1(C)O[C@@H]2C[C@H]3[C@@H]4CCC5=CC(=O)C=C[C@]5(C)[C@H]4[C@@H](O)C[C@]3(C)[C@]2(C(=O)CO)O1,remaining NAD,[11],10 nM (inactive)
same,luciferase signal,[1],172 AU (inactive)
C=C(c1ccc(C(=O)O)cc1)c1cc2c(cc1C)C(C)(C)CCC2(C)C,parasite load remaining,[10],34.5% (inactive)
same,viability,[10],146%
same,z-score,[12],0.715 (inactive)
CC[C@H](CO)Nc1nc(NCc2ccccc2)c2ncn(C(C)C)c2n1,survival,[13],75.1 (inactive)
same,parasite load remaining,[10],29.6% (inactive)
same,viability,[10],68.3%
COc1ccc(-c2nc(N3CCOCC3)c3sc(CN(C)c4ncc(C(=O)NO)cn4)cc3n2)cn1,inhibition,[2]; at 0.5 µM,93% (active) and 88.4% (active)
same,inhibition,[2]; [14],27.1% and 15.8%
same,inhibition,[2]; [15],91.8% and 93.4%
same,inhibition,[2]; [16],100% and 102%
same,inhibition,[3]; at 0.5 µM,77.2% (inactive) and 40.2% (inactive)
same,inhibition,[3]; [17],83.7% and 62.7%
same,inhibition,[3]; [18],71.6% and 16.5%
same,inhibition,[4]; at 0.5 µM,99.8% (active)
same,inhibition,[4]; [19],99.7%
same,inhibition,[4]; [20],99.9% and 99.8%
same,inhibition,[5]; at 0.5 µM,74.5% (inactive) and 79.8% (inactive)
same,inhibition,[5]; [21],5.77% and 13.7%
same,inhibition,[5]; [22],-4.75% and -1.55%
same,inhibition,[6]; at 0.5 µM,82.2% (active) and 85.4% (active)
same,inhibition,[6]; [15],93.9% and 97.3%
same,inhibition,[6]; [16],110% and 105%
same,inhibition,[7]; [23],118% and 117%
same,inhibition,[7]; at 0.5 µM,79.8% (inactive) and 83.2% (active)
same,inhibition,[7]; [24],127% and 131%
same,inhibition,[8]; at 0.5 µM,101% (active) and 102% (active)
same,inhibition,[8]; [25],103% and 104%
same,inhibition,[8]; [26],100% and 101%
same,inhibition,[9]; at 0.5 µM,88.6% (active) and 47.7% (inactive)
same,inhibition,[9]; [27],89.3% and 57.8%
same,inhibition,[9]; [28],88% and 41.7%
same,inhibition,"[9]; single agent, at 0.05 µM",21.7% and -65.8%
same,inhibition,"[9]; single agent, at 5 µM",99.3% and 99%
